PubChem BioAssay (NCI)
About 83,000 compounds went through this panel and 20% of them were active in at least one assay; those are over-represented in the sample as a whole.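 Step 1: grow cells in 96-well plates. Step 2: add test compound at a single concentration. Step 3: incubate 48 h. Step 4: record percent growth.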 Calls of active or inactive are those of the source. The calls were made as follows: active = growth percent below 10; inactive = the rest.

Tests used:
Test in all cases: NCI-60 one-dose screen, 48 h (100 = growth as untreated, 0 = no growth, -100 = all killed)
NCI-H23 lung = conditions: 10 µM unless noted
NCI-H322M lung = conditions: 10 µM unless noted
HOP-62 NSCLC = conditions: 10 µM unless noted
NCI-H460 lung = conditions: 10 µM unless noted
HOP-92 NSCLC = conditions: 10 µM unless noted
NCI-H522 lung = conditions: 10 µM
A549/ATCC NSCLC = conditions: 10 µM unless noted
786-0 renal = conditions: 10 µM unless noted
DU-145 prostate = conditions: 10 µM unless noted
K-562 leukemia = conditions: 10 µM unless noted
MALME-3M melanoma = conditions: 10 µM unless noted
MDA-MB-231 breast = conditions: 10 µM unless noted
RXF 393 renal = conditions: 10 µM unless noted
SF-268 CNS = conditions: 10 µM unless noted
SF-295 CNS = conditions: 10 µM unless noted
SF-539 CNS = conditions: 10 µM unless noted
UACC-257 melanoma = conditions: 10 µM unless noted
M14 melanoma = conditions: 10 µM unless noted
COLO 205 colon = conditions: 10 µM unless noted

Measured: growth

Cc1ccc(S(=O)(=O)N2CCc3ccc(O)c4c3C2CCc2ccccc2-4)cc1 (stereo not drawn)
inactive: NCI-H23 lung 95.9% | NCI-H322M lung 99.1% | HOP-62 NSCLC 106% | NCI-H460 lung 108% | HOP-92 NSCLC 116% | NCI-H522 lung 82.4% | A549/ATCC NSCLC 102% | 786-0 renal 100% | DU-145 prostate 106% | K-562 leukemia 94.1% | MALME-3M melanoma 97.2% | MDA-MB-231 breast 95.2% | RXF 393 renal 117% | SF-268 CNS 97.1% | SF-295 CNS 104% | SF-539 CNS 105% | UACC-257 melanoma 105% | M14 melanoma 98.6%

CCC(C)Oc1cc(/C=N/NC(=O)c2cnn3c2NC(c2ccccc2)C3)ccc1OC (stereo not drawn)
inactive: NCI-H23 lung 58% | NCI-H322M lung 45% | HOP-62 NSCLC 37.2% | NCI-H460 lung 11.5% | HOP-92 NSCLC 71.8% | NCI-H522 lung 10.7% | 786-0 renal 47.6% | DU-145 prostate 45.6% | K-562 leukemia 15.8% | MALME-3M melanoma 58.4% | MDA-MB-231 breast 39.4% | RXF 393 renal 21% | SF-268 CNS 44.7% | SF-295 CNS 18.7% | UACC-257 melanoma 55.5% | M14 melanoma 34%
active: SF-539 CNS 9.65%

NC(=S)N/N=C1\c2ccccc2-c2c(F)c(F)c(F)c(F)c21
active: K-562 leukemia 9.46%
inactive: NCI-H23 lung 72.4% | NCI-H322M lung 93.5% | HOP-62 NSCLC 75.6% | NCI-H460 lung 76.6% | HOP-92 NSCLC 87% | NCI-H522 lung 57.4% | A549/ATCC NSCLC 87.5% | 786-0 renal 88.8% | DU-145 prostate 81.7% | MALME-3M melanoma 73.6% | RXF 393 renal 123% | SF-268 CNS 85.3% | SF-295 CNS 99.5% | SF-539 CNS 96.1% | UACC-257 melanoma 23.1% | M14 melanoma 70.2%

O=C1c2c(c3c4cc(Br)ccc4[nH]c3c3ccc4ccccc4c23)C(=O)N1O
inactive: NCI-H23 lung 95.7% | NCI-H322M lung 96.9% | HOP-62 NSCLC 79.6% | NCI-H460 lung 83.8% | HOP-92 NSCLC 140% | NCI-H522 lung 63.2% | A549/ATCC NSCLC 95.6% | 786-0 renal 106% | DU-145 prostate 103% | K-562 leukemia 71.6% | MALME-3M melanoma 126% | MDA-MB-231 breast 81.7% | RXF 393 renal 103% | SF-268 CNS 81.1% | SF-295 CNS 84.7% | SF-539 CNS 96.4% | UACC-257 melanoma 88.5% | M14 melanoma 94.1%

COc1c(O)c2c3c(c1OC)-c1ccccc1CC3N(S(=O)(=O)c1ccc(C)cc1)CC2 (stereo not drawn)
inactive: NCI-H23 lung 41.2% | NCI-H322M lung 53% | HOP-62 NSCLC 41.6% | NCI-H460 lung 23.3% | HOP-92 NSCLC 59.8% | NCI-H522 lung 19.9% | A549/ATCC NSCLC 44.1% | 786-0 renal 75.8% | DU-145 prostate 36.5% | K-562 leukemia 23% | MALME-3M melanoma 58.6% | MDA-MB-231 breast 52.7% | RXF 393 renal 58.6% | SF-268 CNS 55.1% | SF-295 CNS 85.2% | SF-539 CNS 41.2% | UACC-257 melanoma 54.7% | M14 melanoma 31.2%

O=C(N/N=C(\CS(=O)(=O)c1ccccc1)c1cc2cc(Br)ccc2oc1=O)c1ccccc1
inactive: NCI-H23 lung 101% | NCI-H322M lung 104% | HOP-62 NSCLC 114% | NCI-H460 lung 99.7% | HOP-92 NSCLC 111% | NCI-H522 lung 94.9% | 786-0 renal 106% | DU-145 prostate 105% | K-562 leukemia 112% | MALME-3M melanoma 111% | MDA-MB-231 breast 94.2% | RXF 393 renal 126% | SF-268 CNS 98% | SF-295 CNS 98.6% | SF-539 CNS 101% | UACC-257 melanoma 107% | M14 melanoma 106%

CN(C)c1ccc(/C=C(\C#N)c2cc3ccccc3n2C)cc1
inactive: NCI-H23 lung 34.6% | NCI-H322M lung 49.7% | HOP-62 NSCLC 62.1% | HOP-92 NSCLC 72.5% | A549/ATCC NSCLC 24.6% | 786-0 renal 38.6% | DU-145 prostate 10.9% | MALME-3M melanoma 56.9% | MDA-MB-231 breast 20.1% | RXF 393 renal 10.5% | SF-268 CNS 47.5% | UACC-257 melanoma 68.9%
active: NCI-H460 lung 5.38% | COLO 205 colon -17.2% | K-562 leukemia 7.77% | SF-295 CNS 7.63% | SF-539 CNS -12.5% | M14 melanoma 8.17%

CCC12CCC3c4ccc(O)cc4CCC3C1CC(O)C2O (stereo not drawn)
inactive: NCI-H23 lung 68% | NCI-H322M lung 102% | HOP-62 NSCLC 83.2% | NCI-H460 lung 88% | HOP-92 NSCLC 72.3% | NCI-H522 lung 37.4% | A549/ATCC NSCLC 61.7% | 786-0 renal 92.5% | DU-145 prostate 103% | K-562 leukemia 23.7% | MALME-3M melanoma 70.1% | RXF 393 renal 98.6% | SF-268 CNS 103% | SF-295 CNS 58.1% | SF-539 CNS 80.6% | UACC-257 melanoma 67.4% | M14 melanoma 55%

NS(=O)(=O)c1ccc(C(=O)N/N=C(\CS(=O)(=O)c2ccccc2)c2cc3cc(Br)ccc3o2)cc1
inactive: NCI-H23 lung 80.7% | NCI-H322M lung 103% | HOP-62 NSCLC 96% | NCI-H460 lung 96.3% | HOP-92 NSCLC 77.2% | NCI-H522 lung 80.2% | A549/ATCC NSCLC 87% | 786-0 renal 101% | DU-145 prostate 101% | K-562 leukemia 106% | MALME-3M melanoma 90.5% | MDA-MB-231 breast 73.7% | RXF 393 renal 74.7% | SF-268 CNS 73.3% | SF-295 CNS 101% | SF-539 CNS 80.6% | UACC-257 melanoma 94.8% | M14 melanoma 111%

Cc1c(C(=O)Nc2nc(-c3ccccc3)cs2)nnn1-c1cccc2ccccc12
inactive: NCI-H23 lung 33% [50 µM] | NCI-H322M lung 84.6% [50 µM] | HOP-62 NSCLC 87.9% [50 µM] | NCI-H460 lung 56.4% [50 µM] | HOP-92 NSCLC 70.7% [50 µM] | A549/ATCC NSCLC 43.9% [50 µM] | 786-0 renal 79.8% [50 µM] | COLO 205 colon 69.1% [50 µM] | DU-145 prostate 64.7% [50 µM] | K-562 leukemia 30.5% [50 µM] | MALME-3M melanoma 55.4% [50 µM] | MDA-MB-231 breast 68.7% [50 µM] | RXF 393 renal 89.1% [50 µM] | SF-268 CNS 72.5% [50 µM] | SF-295 CNS 37.2% [50 µM] | SF-539 CNS 69.2% [50 µM] | UACC-257 melanoma 44.9% [50 µM] | M14 melanoma 64.7% [50 µM]

Cc1cccc2c(=O)c3c(sc12)c(NCCCN)nc1ccccc13
active: HOP-62 NSCLC 9.12% | NCI-H460 lung -52.7% | DU-145 prostate -19.8% | K-562 leukemia -34.6% | MDA-MB-231 breast -32.4% | M14 melanoma -19.7%
inactive: NCI-H23 lung 47.8% | NCI-H322M lung 43.2% | HOP-92 NSCLC 31.5% | NCI-H522 lung 13.2% | A549/ATCC NSCLC 14.5% | 786-0 renal 52.9% | MALME-3M melanoma 13.9% | RXF 393 renal 31.5% | SF-268 CNS 46.2% | SF-295 CNS 68% | SF-539 CNS 38.4% | UACC-257 melanoma 81.9%

COC(=O)[C@@]12CC[C@@H](C)[C@]3(C[C@@H](c4ccoc4)OC3=O)[C@H]1CC[C@@H]1O[C@@]12C
inactive: NCI-H23 lung 96.1% | NCI-H322M lung 104% | HOP-62 NSCLC 94.2% | NCI-H460 lung 103% | HOP-92 NSCLC 92.4% | NCI-H522 lung 84.9% | A549/ATCC NSCLC 103% | 786-0 renal 99.3% | DU-145 prostate 104% | K-562 leukemia 113% | MALME-3M melanoma 101% | MDA-MB-231 breast 108% | RXF 393 renal 118% | SF-268 CNS 95% | SF-295 CNS 100% | SF-539 CNS 105% | UACC-257 melanoma 99.6% | M14 melanoma 99.8%

CC(C)(C)[Si](C)(C)OC1[C@@H](COC(N)=O)O[C@@H](n2cnc3c(N)ncnc32)[C@H]1O[Si](C)(C)C(C)(C)C (stereo partly drawn)
inactive: NCI-H23 lung 87.9% | NCI-H322M lung 114% | HOP-62 NSCLC 95.7% | NCI-H460 lung 83.9% | HOP-92 NSCLC 55.3% | A549/ATCC NSCLC 67.8% | 786-0 renal 91.2% | COLO 205 colon 103% | DU-145 prostate 75.1% | MALME-3M melanoma 111% | MDA-MB-231 breast 100% | RXF 393 renal 106% | SF-268 CNS 79.8% | SF-295 CNS 118% | SF-539 CNS 97.4% | M14 melanoma 98.8%
active: K-562 leukemia 7.16%

c1ccc(-c2n(Cc3ccc4ccccc4c3)c3ccccc3[n+]2Cc2ccc3ccccc3c2)cc1
active: NCI-H23 lung -20.9% | NCI-H322M lung 3.63% | HOP-62 NSCLC 4.19% | NCI-H460 lung -82.1% | HOP-92 NSCLC -40.4% | A549/ATCC NSCLC 5.14% | 786-0 renal -94.8% | COLO 205 colon -70.7% | DU-145 prostate 4.24% | K-562 leukemia -35.8% | MALME-3M melanoma -57.5% | MDA-MB-231 breast -49.4% | RXF 393 renal -39.4% | SF-268 CNS -61.9% | SF-295 CNS -47.1% | SF-539 CNS -16.2% | UACC-257 melanoma -21.4% | M14 melanoma -75.8%

c1ccc2cc(Cn3c(-c4ccc5ccccc5c4)[n+](Cc4ccc5ccccc5c4)c4ccccc43)ccc2c1
active: NCI-H23 lung -56.2% | NCI-H322M lung -7.14% | HOP-62 NSCLC -66.8% | NCI-H460 lung -81.7% | HOP-92 NSCLC -60.3% | A549/ATCC NSCLC -65.3% | 786-0 renal -95.1% | COLO 205 colon -69.5% | DU-145 prostate -19.2% | K-562 leukemia -45.1% | MALME-3M melanoma -58% | MDA-MB-231 breast -72.9% | RXF 393 renal -65% | SF-268 CNS -83.5% | SF-295 CNS -79.1% | SF-539 CNS -75.2% | UACC-257 melanoma -38.5% | M14 melanoma -72.8%

CC1CCCCN1S(=O)(=O)c1ccc(CN=C=S)cc1 (stereo not drawn)
active: K-562 leukemia 9.18%
inactive: NCI-H23 lung 97.1% | NCI-H322M lung 96.6% | HOP-62 NSCLC 108% | NCI-H460 lung 88.4% | HOP-92 NSCLC 60.8% | A549/ATCC NSCLC 102% | 786-0 renal 55.9% | COLO 205 colon 52.8% | DU-145 prostate 63.8% | MALME-3M melanoma 87.1% | MDA-MB-231 breast 51.1% | RXF 393 renal 51.9% | SF-268 CNS 91.1% | SF-295 CNS 99.6% | SF-539 CNS 78.3% | UACC-257 melanoma 79.9% | M14 melanoma 42%
